From the supplement of paper PMC8253809

Test system: SUDIPGXIII (diffuse intrinsic pontine glioma line)
Experiment: growth inhibition (% activity, log2 RLU normalised to DMSO / staurosporine); higher = more growth inhibition
Details: 33 µM
In short: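 Approved drugs, at a single final concentration of about 33 μM, were applied in triplicate to pHGG cell lines and H9-derived neural stem cells for 7 days at 37 °C, 5% CO2. The growth-inhibition value is the replicate median of log2-transformed CellTiter-Glo luminescence normalised per plate to % activity between solvent and positive control wells.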

Compound	growth inhibition [%]
C[C@@H](NCCCc1cccc(C(F)(F)F)c1)c1cccc2ccccc12	0.33
Clc1ccc2c(c1)CCc1cccnc1C2=C1CCNCC1	0.814
CCc1cc(C(N)=S)ccn1	-0.39
